Values joined by “and” are separate entries in the source; they are usually repeats but may differ in a detail not shown here. Equal values may be shown once. Inconclusive results are not listed. Active and inactive are the calls of the source. Calls come from the whole dose curve.
Experiment: qHTS Assay for Lipid Storage Modulators (AID 1519); for activity change, negative = inhibition: % is set by controls: 0 for no effect and ±100 for the full control effect
Details: Drosophila S3 cells, BODIPY lipid droplet/cell ratio, laser cytometry, cells loaded with oleic acid
Method in brief: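 Cells seeded at 5,000 per well were treated with compounds over a concentration series and loaded with oleic acid (400 uM, as added). Lipid droplet fluorescence (488 nm excitation, 500-530 nm channel) was read by laser-scanning cytometry and normalized to 20 uM Triacsin C.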

[1] = measured here: cell count channel max response
[2] = measured here: lipid channel max response

| SMILES | activity change, negative = inhibition (at 25.7 µM (top of the series)) | max response [1] | max response [2] | activity change, negative = inhibition (at 57.5 µM (top of the series)) |
| --- | --- | --- | --- | --- |
| CC(=O)SC[C@@H](Cc1ccccc1)C(=O)NCC(=O)OCc1ccccc1 | -7.97% (inactive) | -8.69% | -18.1% |  |
| COc1ccc2cc(CCC(C)=O)ccc2c1 | 1.09% (inactive) | -11.1% | -11.1% |  |
| NS(=O)(=O)c1cc(C2(O)NC(=O)c3ccccc32)ccc1Cl (stereo unspecified) |  | 20% | 27% | 3.99% (inactive) |
| Cc1onc(-c2ccccc2)c1-c1ccc(S(N)(=O)=O)cc1 |  | 11.6% | 23.9% | 13.7% (inactive) |
| CNCc1ccccc1 |  | 16% | 24.6% | 4.39% (inactive) |
| COc1ccccc1OCC(O)CO (stereo unspecified) |  | -0.08% | 10.1% | 8.3% (inactive) |
| CC(C)=CCC/C(C)=C/CO |  | 14.3% | 29.9% | 10.2% (inactive) |
| NC(=O)NC1NC(=O)NC1=O (stereo unspecified) |  | 2.56% | 9.47% | 4.87% (inactive) |
| CC1CCc2cc(F)cc3c(=O)c(C(=O)O)cn1c23 (stereo unspecified) |  | 18.4% | 28.6% | 6.51% (inactive) |
| CN[C@@H]1[C@H](O)[C@H](NC)[C@H]2O[C@@]3(O)C(=O)C[C@@H](C)O[C@H]3O[C@@H]2[C@H]1O |  | 7.5% | 3.08% | -5.49% (inactive) |
| C=CCSCC1Nc2cc(Cl)c(S(N)(=O)=O)cc2S(=O)(=O)N1 (stereo unspecified) |  | 6.41% | 6.24% | 8.24% (inactive) |
| CN1CCCN=C1COC(=O)C(O)(c1ccccc1)C1CCCCC1 (stereo unspecified) |  | 7.14% | 15.3% | 5.7% (inactive) |
| CCCCCC(C)N (stereo unspecified) |  | -12.5% | -21.2% | -8.69% (inactive) |
| CN/C(=C\[N+](=O)[O-])NCCSCc1csc(CN(C)C)n1 | -0.861% (inactive) | -17.1% | -17.9% |  |
| Cc1cccc(C(=O)O)c1O |  | 1.99% | 8.34% | 6.75% (inactive) |
| C[C@@H](N)C(=O)O |  | -10.1% | -15.3% | -5.25% (inactive) |
| C/C=C/C(=O)N(CC)c1ccccc1C |  | 2.55% | 11.8% | 9.1% (inactive) |
| O=C(O)c1cc(=O)c2ccccc2o1 |  | 15.2% | 23.7% | 0.609% (inactive) |
| CCOC(N)=O |  | 18.8% | 25.8% | 5.36% (inactive) |
| CC(C)(C)C(=O)OCOC(=O)[C@@H]1N2C(=O)[C@@H](NC(=O)[C@H](N)c3ccccc3)[C@H]2SC1(C)C | 2.04% (inactive) | -13% | -12.6% |  |
| CC(=O)Oc1cccc(O)c1 |  | 7.77% | 18.4% | 7.58% (inactive) |
| CCc1cccc(CC)c1NC(=O)CN(CC(=O)O)CC(=O)O | 1.96% (inactive) | -4.83% | -3.06% |  |
| C[N+](C)(C)CC[N+]1(C)Cc2c(Cl)c(Cl)c(Cl)c(Cl)c2C1 |  | -22.8% | -20.9% | 0.877% (inactive) |
| CCOC(=O)[C@H](CCc1ccccc1)N[C@@H](C)C(=O)N1CCC[C@H]1C(=O)O | 0.997% (inactive) | -1.26% | 0.539% |  |

| SMILES | activity change, negative = inhibition (at 25.7 µM (top of the series)) | max response [1] | max response [2] | activity change, negative = inhibition (at 57.5 µM (top of the series)) |
| --- | --- | --- | --- | --- |
| O=c1[nH]cnc2nc[nH]c12 |  | 11.9% | 19.1% | 6.77% (inactive) |
| Cc1cc(NC(=O)C2=C(O)c3ccccc3S(=O)(=O)N2C)no1 | -0.235% (inactive) | -4.56% | -5.22% |  |
| CCCNC(C)(C)COC(=O)c1ccccc1 | -1.27% (inactive) | -4.93% | -6.33% |  |
| COc1ccc(NS(=O)(=O)c2ccc(N)cc2)nn1 | 0.554% (inactive) | 3.32% | 3.23% |  |
| CC[N+](CC)(CC(=O)Nc1c(C)cccc1C)Cc1ccccc1 | -1.02% (inactive) | -6.23% | -4.81% |  |
| CCN(CC)CCc1nc(-c2ccccc2)no1 | -4.73% (inactive) | -16% | -19.5% |  |
| CC(N)CCCC(C)(C)O (stereo unspecified) |  | 25.6% | 35.7% | 4.55% (inactive) |
| NC(=O)c1ccc([N+](=O)[O-])cc1Cl |  | -11.1% | -9.4% | -1.34% (inactive) |
| Cc1[nH]c(C)c(Cl)c(=O)c1Cl |  | 4.05% | 14% | 7.41% (inactive) |
| Cc1c(NC(C)C)c(=O)n(-c2ccccc2)n1C | 1.53% (inactive) | 12.2% and 13.2% | 14.1% and 25.6% | 9.46% (inactive) |
| O=C(CCBr)N1CCN(C(=O)CCBr)CC1 |  | 16.2% | 29.1% | 9.22% (inactive) |
| Cc1cc(O)cc(C)c1Cl |  | -12.4% | 1.81% | 11.1% (inactive) |
| C[n+]1ccccc1/C=N/O |  | 15.5% | 23.8% | 6.44% (inactive) |
| Cn1c(=O)c2c(ncn2CCO)n(C)c1=O | -0.0249% (inactive) | 7.29% and 18.9% | 6.36% and 16.1% | 6.15% (inactive) |
| Cc1cccc(Nc2ccccc2C(=O)O)c1C | -1.13% (inactive) | -7.11% and 0.438% | -8.71% and 19.7% | 13.8% (inactive) |
| O=C(O)COC(=O)Cc1ccccc1Nc1c(Cl)cccc1Cl | 1.87% (inactive) | -9.2% | -7.55% |  |
| CC(=O)NCc1c(I)c(NC(C)=O)c(I)c(C(=O)O)c1I |  | 17.6% | 37% | 14.5% (inactive) |
| NS(=O)(=O)c1cc2c(cc1C(F)(F)F)NCNS2(=O)=O | -1.44% (inactive) | -0.735% and 18.6% | -2.63% and 23.7% | 2.96% (inactive) |
| CCS(=O)(=O)CCn1c([N+](=O)[O-])cnc1C | -0.644% (inactive) | -6.2% and 14.4% | -8.29% and 29% | 8.24% (inactive) |
| CC(=O)N[C@@H](CC(C)C)C(=O)O | -0.448% (inactive) | -13.9% | -14.5% |  |
| NC(N)=NCCN1CCCCCCC1 | -2.42% (inactive) | 3.46% and 15.5% | 0.449% and 29.6% | 6.2% (inactive) |
| O=C(Cn1ccnc1[N+](=O)[O-])NCCO | -0.0007% (inactive) | -9.52% and 14.9% | -8.62% and 19.4% | 2.99% (inactive) |
| CC[N+](C)(CC)CCOC(=O)C1c2ccccc2Oc2ccccc21 | -1.37% (inactive) | -9.32% | -11.4% |  |
| O=C(O)c1ccccc1OP(=O)(O)O | 1.48% (inactive) | 3.1% | 4.99% |  |

Source: PubChem BioAssay (NCATS)
